About 79,000 compounds went through this panel and 15% of them were active in at least one assay; those are over-represented in the sample as a whole. Rule as the data show it: active = growth inhibition above about 70%; inactive = the rest.
Columns and labels:
[1] = NCI Yeast Anticancer Drug Screen. Data for the rad50 strain (AID 155);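 also: 0% = growth of vehicle-only cultures of the same strain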; details: S. cerevisiae rad50 strain growth inhibition; at 50.0 µM; active compounds read high
In short: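 Cells are treated with compound, grown, and their growth is then scored against vehicle-only cultures of the same repair-deficient yeast strain.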

[2] = NCI Yeast Anticancer Drug Screen. Data for the mec2-1 strain (AID 157); details: S. cerevisiae mec2-1 strain, at 50.0 µM, active compounds read high
In short: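 Each compound was tested on mec2-1 yeast, a strain altered in DNA damage repair or cell cycle control. Growth inhibition is reported relative to vehicle.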

[3] = NCI Yeast Anticancer Drug Screen. Data for the sgs1 mgt1 strain (AID 161);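 also: 0% = growth of cultures given vehicle only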; details: S. cerevisiae sgs1 mgt1 strain, at 50.0 µM, active compounds read high
In short: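 Read-out: growth inhibition vs vehicle controls. Cells: mutant yeast strain deficient in DNA damage repair.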

[4] = NCI Yeast Anticancer Drug Screen. Data for the cln2 rad14 strain (AID 165);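 also: 0% = growth equal to vehicle treated cultures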; details: S. cerevisiae cln2 rad14 strain, at 50.0 µM, active compounds read high
In short: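 Test compounds were added to cln2 rad14 yeast cultures; inhibition of growth was then determined by comparison with vehicle treatment.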

[5] = NCI Yeast Anticancer Drug Screen. Data for the bub3 strain (AID 167); details: S. cerevisiae bub3 mutant strain, at 50.0 µM, active compounds read high
In short: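 Part of a panel of yeast mutants defective in DNA damage repair or cell cycle regulation. Each strain is grown with compound, and inhibition is calculated relative to solvent-treated cultures.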

[6] = NCI Yeast Anticancer Drug Screen. Data for the mlh1 rad18 strain (AID 175); details: S. cerevisiae mlh1 rad18 strain growth inhibition; at 50.0 µM; active compounds read high
In short: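 Inhibition values reflect reduced growth of mutant yeast versus vehicle-treated controls following compound exposure; the mutations affect DNA damage repair.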

Measured: growth inhibition

COc1cc(N(CCCl)CCCl)c(OC)cc1C=Nc1cccc(Cl)c1
inactive: [1] 31.4% | [2] 10.3% | [3] 44.4% | [4] 10.6% | [5] 24.6% | [6] 34.2%

c1ccc(CCN2CCCCC2)cc1
inactive: [1] 23.2% | [2] -4.6% | [3] 10.4% | [4] -2.45% | [5] -14.5% | [6] 33.9%

COc1cc2c(cc1OC)CC[N+](C)=C2
inactive: [1] 5.65% | [2] -6.5% | [3] 13.8% | [4] -2.45% | [5] -2.4% | [6] 2.65%

CC(C)(C(=O)c1ccccc1)N1CC1
inactive: [1] -0.65% | [2] 2.8% | [3] -4.75% | [4] -10.6% | [5] -23.6% | [6] -8.25%

O=S(=O)(F)c1ccccc1S(=O)(=O)Cl
inactive: [1] 11.7% | [2] -2.55% | [3] 15.6% | [4] 16.4% | [5] 12.4% | [6] 21.6%

O=C(NCC(O)CO)c1ccc(N(CCCl)CCCl)c([N+](=O)[O-])c1[N+](=O)[O-] (stereo unspecified)
inactive: [1] 17.1% | [2] 4.7% | [3] 16.3% | [4] 8.1% | [5] 12.7% | [6] 17.1%

Cc1ccc(C[N+](C)(C)C)cc1
inactive: [1] 10.6% | [2] -17.6% | [3] 6.7% | [4] 12.1% | [5] -10.1% | [6] 4.5%

C=CCOC(=O)C(Br)CC (stereo unspecified)
inactive: [1] 7.65% | [2] -3.2% | [3] -3.7% | [4] -6.25% | [5] 11.9% | [6] -14.5%

O=[P+](O)c1cccnc1
inactive: [1] 6.6% | [2] -8.05% | [3] 14.2% | [4] 17.4% | [5] 16.7% | [6] 13.8%

CN(C)/N=C/c1c[nH]c2ccccc12
inactive: [1] -13.9% | [2] -13.8% | [3] -20.1% | [4] 0.5% | [5] -17.7% | [6] -8.4%

NS(=O)(=O)c1ccc(N=Nc2ccc([As](=O)(O)O)cc2)cc1
inactive: [1] 43% | [2] 6.6% | [3] 18.6% | [4] 19.2% | [5] 3.45% | [6] 19.9%

Cc1ccc(C(=O)O[C@H](C(=O)O)[C@H](OC(=O)c2ccc(C)cc2)C(=O)O)cc1
inactive: [1] 18.1% | [2] -4.05% | [3] -19.6% | [4] 10.4% | [5] 2.6% | [6] -11.1%

NCc1c[nH]c2ccccc12
inactive: [1] -25.1% | [2] 4.8% | [3] -22.7% | [4] -12.8% | [5] -16.5% | [6] -9.7%

O=C(CCC1CCCCN1)Nc1ccc2c(c1)C(=O)c1ccc(NC(=O)CCN3CCCCC3)cc1C2=O (stereo unspecified)
inactive: [1] 6.2% | [2] 9.2% | [3] -1.9% | [4] 9.3% | [5] -12.6% | [6] 6.8%

O=C(Cl)OC1CS(=O)(=O)CC1O (stereo unspecified)
inactive: [1] -6.6% | [2] 1% | [3] -2.5% | [4] -34.6% | [5] 4.45% | [6] 0.25%

Cc1ccc(N2C(=O)C3C(C2=O)C2(Cl)C(Cl)=C(Cl)C3(Cl)C2(Cl)Cl)cc1Cl (stereo unspecified)
inactive: [1] -1.25% | [2] 3.25% | [3] -1.1% | [4] -36.1% | [5] 2.65% | [6] 9.5%

C1CCC2[N-]CCCC2C1.C1CCC2[N-]CCCC2C1.[Cl][Pt+2][Cl] (stereo unspecified)
inactive: [1] 42.2% | [2] 36% | [3] 55.2% | [4] 22.9% | [5] 59.4% | [6] 64.6%

Nc1cccc(SC2CC(=O)N(c3ccc(Cl)cc3C(=O)c3ccccc3)C2=O)c1 (stereo unspecified)
inactive: [1] 16.6% | [2] -4.6% | [3] 34.2% | [4] 26.4% | [5] 19.9% | [6] 22.9%

CSP(=S)(SC)SC(C)C
inactive: [1] 19% | [2] 1.65% | [3] 24.1% | [4] 27.2% | [5] 6.5% | [6] -4.45%

CC(=O)O[C@H]1CC[C@@]2(C)[C@H](CC[C@@H]3[C@@H]2CC[C@]2(C)[C@@H](c4ccc(=O)oc4)C[C@H]4O[C@]342)C1
inactive: [1] 53% | [2] 7.05% | [3] 29.5% | [4] 13.9% | [5] 8.45% | [6] 17.4%

CN(C)[C@@H]1C(=O)C(C(N)=O)=C(O)[C@]2(O)C(=O)C3C(=O)c4c(O)ccc(Cl)c4[C@](C)(O)[C@H]3C[C@@H]12 (stereo partly specified)
inactive: [1] -6.15% | [2] 7.5% | [3] 22.8% | [4] -2.35% | [5] 3.15% | [6] -2.9%
